# AMA1-RON2 inh: qHTS for Inhibitors of AMA1-RON; Towards Development of Antimalarial Drug Lead: Primary Screen | Potency, µM (series often up to 58.2 µM), for the others: at the top dose activity change, negative = inhibition, most hits filed as inhibitors | AlphaScreen AMA1-biotinylated RON2 peptide binding | Plasmodium falciparum AMA1 (3D7) - RON2 peptide interaction | 0.2% of 360,000 active;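 also: 0% = vehicle wells and -100% = peptide control; nearly all actives have a fitted effect of over 45% in size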
#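 AMA1 (3D7) with his tag at 25 nM final met compounds first, then biotinylated RON2 peptide at 25 nM; detection used donor plus acceptor beads, 10 µg/mL apiece, read by AlphaScreen after 30 min at room temperature.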
# AmpC inh no detg: qHTS Inhibitors of AmpC Beta-Lactamase (assay without detergent) | P00811 | 0.52% of 330,000 active | Potency, µM (doses to about 57.1 µM), for the others: top-dose activity change, negative = inhibition, hits mostly inhibitors | AmpC nitrocefin hydrolysis, absorbance 480 nm, 0.0001% Triton;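 also: plate controls were no compound for no effect and no enzyme for full effect; nearly all actives have a fitted effect of over 20% in size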
# Target sequence (P00811 whole entry, looked up): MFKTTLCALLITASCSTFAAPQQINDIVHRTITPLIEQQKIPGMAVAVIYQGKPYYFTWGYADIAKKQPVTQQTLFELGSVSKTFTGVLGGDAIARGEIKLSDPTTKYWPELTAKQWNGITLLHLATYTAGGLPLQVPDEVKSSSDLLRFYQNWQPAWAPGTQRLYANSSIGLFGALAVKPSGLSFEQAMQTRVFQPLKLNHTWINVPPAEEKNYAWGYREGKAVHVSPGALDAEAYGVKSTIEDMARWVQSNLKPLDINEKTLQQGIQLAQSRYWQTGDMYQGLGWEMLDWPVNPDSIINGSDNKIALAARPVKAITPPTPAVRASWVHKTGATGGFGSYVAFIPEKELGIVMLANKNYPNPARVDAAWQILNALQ
#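 AmpC (5.3 nM in the dispensed reagent) in 20 mM phosphate pH 7.0 with 0.01% (detergent screen) or 0.0001% Triton X-100 was preincubated with compounds for 15 min at room temperature. Nitrocefin was then added from an 800 uM solution, and hydrolysis was followed at 480 nm.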
# AmpC detergent: qHTS Inhibitors of AmpC Beta-Lactamase (assay with detergent). P00811. AmpC hydrolysis of nitrocefin, absorbance 480 nm, 0.01% Triton. Potency, µM (series often up to 114 µM), inactives show at the top dose activity change, negative = inhibition, most hits filed as inhibitors. 0.041% of 370,000 active;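 also: 0% = no-compound wells and -100% = no-enzyme wells; nearly all actives have a fitted effect of over 25% in size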
#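 AmpC (5.3 nM in the dispensed reagent) in 20 mM phosphate pH 7.0 with 0.01% (detergent screen) or 0.0001% Triton X-100 was preincubated with compounds for 15 min at room temperature. Nitrocefin was then added from an 800 uM solution, and hydrolysis was followed at 480 nm.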
# Lassa entry inh: qHTS for Inhibitors of binding or entry into cells for Lassa Virus. Lassa virus pseudotype entry inhibition, cell reporter. Potency, µM (top dose mostly 37.9 µM), for the others: at the highest dose activity change, negative = inhibition, usual class: inhibitors. 1.2% of 300,000 active; calls by dose curve; tested in HEK293 cells; also: nearly all actives have a fitted effect of over 50% in size
# MARV entry inh: qHTS for inhibitors of binding or entry into cells for Marburg Virus | Marburg virus pseudotyped entry inhibition, cell reporter | Potency, µM (highest dose often 37.8 µM), for inactives: at the highest dose activity change, negative = inhibition, actives largely listed as inhibitors | 1.8% of 300,000 active; calls by dose curve; tested in HEK293 cells
# * hit, by the source's call; ? = inconclusive; nt = not tested or not shown; ! = not active in a repeat; [ ] = another dose, or the depositor's remark. Sampled rows, rich in hits. Any-hit rate of the full collection: about 2.3%. Unless noted, calls follow the shape of the dose curve; as a rule, active = well fitted curve in the direction sought with a large enough effect; inconclusive = small, poorly fitted or top-dose-only effect, or another doubt; inactive = no such curve, though single readings can be large; an effect the other way counts as inactive or inconclusive. Unless noted, % is scaled to controls: 0 for no effect and ±100 for the full control effect; potency is read from the fitted curve at half-maximal effect.
SMILES,AMA1-RON2 inh,AmpC inh no detg,AmpC detergent,Lassa entry inh,MARV entry inh
CCOC(=O)COc1ccc(/C=C/[N+](=O)[O-])c(OCC(=O)OCC)c1,-5%,-16%,-8%,21µM*,5.2µM*
Cc1ccc2sc(N(CCCN(C)C)C(=O)c3ccc(Br)s3)nc2c1C,25µM*,162%,?,?,15µM*
Nc1c(C(=O)c2ccc(Cl)cc2)sc2nsc(SCCN3CCOCC3)c12,14%,-7%,-5%,2%,1%[46.1 µM]
CC(=O)Nc1ccc(CN(C)CC2CCCN(CCc3cccc(C(F)(F)F)c3)C2)cc1 (stereo not given),-20%,47%,-3%,?,10µM*
Cc1ccc(OCC(=O)NC2=NCCS2)cc1,?,-9%,-6%,?,?
O=C(Cn1ncc2c3ccccc3n(Cc3cccc(Cl)c3)c2c1=O)N1CCCCCC1,nt,nt,15%,-12%[46.1 µM],-21%[46.1 µM]
OCc1cn(-c2ccccc2)nc1-c1ccco1,-7%,-7%,?,1%,6%
CC(=O)c1cccc(Nc2cc(C)nc3nc(-c4ccccc4C)nn23)c1,nt,nt,3%,-4%[46.1 µM],-6%[46.1 µM]
CC(=O)OC1c2ccccc2C(=O)N1c1ccccc1C (stereo not given),1%,-15%,-8%,1%,2%
Cc1ccccc1S(=O)(=O)Cc1ccc(C(=O)N2CCN(c3cccc(C)c3C)CC2)o1,-6%,60%,-3%,3.5µM*,?
CCOc1ccc(NC(=O)C(=O)NCC(c2cccnc2)N2CCc3ccccc32)cc1 (stereo not given),nt,nt,-3%,-3%[46.1 µM],nt
C=CCNC1=C(Cl)C(=O)c2ccccc2C1=O,18µM*,-11%,-6%,?,?
CC1=Nc2cc(C(=O)NCCc3ccc(Cl)cc3)ccc2Sc2ccc(C)cc21,nt,nt,-7%,?,7.9µM*
Cc1ccc(NC(=O)Cc2ccc(Cl)c(Cl)c2)cc1S(=O)(=O)N(C)C,12%,-31%,-13%,13µM*,?
O=c1[nH]c(=S)[nH]c2c1C(c1ccc(Br)cc1)c1c([nH]c(=S)[nH]c1=O)O2,35µM*,-41%,?,0%[46.1 µM],0%[46.1 µM]
Cc1ccc(CN2C3CCCC2CC(NC(=O)c2ccc(C)cc2)C3)cc1 (stereo not given),-3%,-31%,-13%,?,13µM*
O=C(CCl)Nc1cn(-c2ccccc2)nc1-c1ccc(F)cc1,16%,-10%,-5%,11µM*,?
COc1ccc(C(CCNCc2ccc(N(C)C)cc2)c2ccccc2)cc1 (stereo not given),20µM*,1%,-2%,?,?
COc1ccc(OC)c(NC(=O)c2ccc(-c3cccs3)cc2)c1,28µM*,?,5%,3%[46.1 µM],20%[46.1 µM]
CC1CCCN(CCCNC(=O)c2ccc(CS(=O)(=O)Cc3cccc(Cl)c3)o2)C1 (stereo not given),0%,-17%,2%,nt,nt
CC1CCc2sc(C(=O)NCc3ccc(F)cc3)cc2C1 (stereo not given),3%,-33%,0%,5%,-6%
CCN(CC)S(=O)(=O)c1cccc(NC(=O)CCNC(=O)c2ccc([N+](=O)[O-])cc2)c1,-3%,-4%,2%,nt,nt
O=C(C1CCC1)N1CCN(S(=O)(=O)c2ccc(F)cc2)CC1,-12%,-2%,1%,-1%,17%
CN(c1ccc(C(=O)NCCSC(C)(C)C)cc1)S(=O)(=O)c1ccccc1,-21%,-13%,4%,23µM*,-17%
COc1ccccc1NS(=O)(=O)c1cc(NC(=O)c2ccccc2C)ccc1N1CCOCC1,-12%[11.6 µM],nt,nt,?,?
SMILES,AMA1-RON2 inh,AmpC inh no detg,AmpC detergent,Lassa entry inh,MARV entry inh
O=C1c2ccccc2C(=O)c2c(Nc3ccc(CCO)cc3)ccc(O)c21,8.9µM*,5%,-7%,nt,5%
O=C(c1cc(-c2ccc(Cl)c(Cl)c2)on1)N1CCOCC1,26%,-2%,-5%,?,?
CCOc1ccc(/C=N/NC(=O)c2c(C)n(C)c3ccc(OC)cc23)cc1,-5%,32µM*,-3%,?,-20%
COc1ccc(/C=C/C=N/NC(=O)COc2ccc(OC)cc2)cc1,36%,-30%,-12%,0.79µM*,0%
COc1ccccc1NC(=O)Cn1c(=O)n(Cc2cccs2)c(=O)c2cccnc21,nt,nt,10%,nt,3%[46.1 µM]
Cc1ccc2nc3sc(C(=O)N4CCOCC4)c(N)c3cc2c1,10%,-20%,-7%,?,0.41µM*
CCCC[C@]12Cc3cc(OC)c(OC)cc3[C@H](O1)C1=C(CC3(CCCCC3)OC1=O)O2,nt,nt,nt,nt,-24%[14.2 µM]
Cc1cc2c(s1)Nc1ccccc1N=C2N1CCN(C)CC1,9%,-16%,-3%,nt,nt
OC(CC#CCN1CCCC1)(c1ccccc1)c1ccccc1,-29%,1%,-2%,-28%,10µM*
Fc1ccc(-c2nn(-c3ccccc3)cc2CNCc2ccccc2)cc1,-28%,-6%,-7%,?,?
CC(NC(=O)c1ccc2ccccc2n1)c1ccc(Br)cc1 (stereo not given),24%,-19%,?,5.6µM*,?
O=C(C#Cc1ccccc1)Nc1cccc(F)c1,17%,-33%,1%,11µM*,?
Cc1cc(C)c(C(=O)COC(=O)c2ccc(NC(=O)CC#N)cc2)cc1C,4%,6.3µM*,11%,-8%,-5%[46.1 µM]
O=S(=O)(C/C(=C/CO)S(=O)(=O)c1ccccc1)c1ccccc1,-14%,-13%,1%,?,1.8µM*
Cc1ccc(/C=C/C(=O)NC2=NCCS2)cc1,25%,-15%,?,1.6µM*,3.2µM*
COC(=O)[C@@H]1C[C@@]23C(=NN=C(SC)C2Nc2ccccc23)N1C(C)=O (stereo not given in full),nt,nt,nt,nt,-23%[14.2 µM]
Cc1cc(NC(=O)N2CCC(CN3CCCCCC3)CC2)ccc1Br,nt,nt,11%,29%[46.1 µM],nt
Cc1ccnc(NC(=O)/C=C/c2ccccc2[N+](=O)[O-])c1,nt,-34%,2%,nt,nt
CCOc1ccc(C(=O)Nc2ccc(N3CCN(C(=O)c4ccco4)CC3)cc2)cc1Br,15%,nt,nt,?,?
Cc1ccc(C(C)(C)C)c(OCCOCCN2CCCC2)c1,1%,23%,-5%,?,12µM*
Cc1ccc(NC(=O)N(Cc2ccc3c(c2)OCO3)C2CCN(Cc3ccccc3)CC2)cc1C,nt,nt,-4%,?,nt
COc1cc(C(=O)N=c2sc3c(C)ccc(OC)c3n2C)cc(OC)c1OC,-9%,-7%,-6%,nt,nt
CCN1CCc2c(C#N)c(NCc3ccccc3)nc(N(CC)CC)c2C1,-28%,81%,?,15µM*,?
COc1ccc(CCN(C)CC(O)COC(c2ccc(F)cc2)c2ccc(F)cc2)cc1OC (stereo not given),-8%,128%,2%,?,5.6µM*
